This is part of a sample that, as a whole, favours compounds with a hit. Of some 83,000 tested, about 20% had one in any assay.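 Testing used 96-well plates and a 48-hour single-concentration exposure. Example: -40 means 40% of the starting cells died.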 Values without a mark were called inactive. Active and inactive are the calls of the source. Rule for the calls: active = growth percent below 10; inactive = the rest.

Experiment in all cases: NCI-60 one-dose screen, 48 h (100 = growth as untreated, 0 = no growth, -100 = all killed)
Conditions in all cases: 10 µM unless noted

Assay [1] deals with NCI-H23 lung.
Assay [2] has as its system NCI-H226 lung.
The test system of assay [3] is NCI-H322M lung.
The subject of assay [4] is HOP-62 NSCLC.
The subject of assay [5] is NCI-H460 lung.
The subject of assay [6] is HOP-92 NSCLC.
Assay [7] has as its system NCI-H522 lung.
Assay [8] deals with A549/ATCC NSCLC.
The subject of assay [9] is 786-0 renal.
Assay [10] deals with COLO 205 colon.
Assay [11] concerns DU-145 prostate.
Assay [12] has as its system K-562 leukemia.
In assay [13] the test system is MALME-3M melanoma.
Assay [14] has as its system MDA-MB-231 breast.
For assay [15], the system named is RXF 393 renal.
For assay [16], the system named is SF-268 CNS.
Assay [17] relates to SF-295 CNS.
The test system of assay [18] is SF-539 CNS.
In assay [19] the test system is UACC-257 melanoma.
The test system of assay [20] is M14 melanoma.

For `FC(F)(F)c1ccccc1-c1cn2c(ccc3ccccc32)n1`, the growth in [1] is 85.3%; in assay [2], 77.5%; in assay [3] it was 96.1%; in [4], 60.4%; in [5], 85.3%; in assay [6], 79.9%. In addition, the growth in [7] was 49%; in assay [8], 80%; in assay [9], 94.9%; in assay [10], 102%; in [11], 104%; in assay [12], 29.8%. The growth in [13] is 65.1%; in assay [14], 69.5%; in [15], 84.4%; in [16] it was 90.3%; in [17], 62.1%; in assay [18], 78.6%. In addition, the growth is 70.3% in assay [19] and 60.3% in assay [20].

With `O=C(NCCCNc1nccc(-n2ccc3cccnc32)n1)c1c(F)cccc1F`, the growth was 101% in assay [1]; 99.4% in assay [2]; 103% in assay [3]; 101% in [4]; 104% in assay [5]; 110% in [6]. In addition, the growth is 101% in assay [7]; 102% in [8]; 98% in assay [9]; 113% in assay [10]; 107% in assay [11]; 98.7% in assay [12]. For the same compound, the growth in [13] was 106%; in [14], 95.5%; in assay [15] it was 108%; in [16], 96.3%; in assay [17], 98.4%; in [18], 97.9%. Moreover, the growth in [19] was 113%; in assay [20] it was 102%.

As to `Nc1ccc(C(=O)CSc2nc3ccccc3[nH]2)cc1`, the growth in assay [1] was 98.4%; in assay [2] it was 108%; in [3] it was 108%; in assay [4], 111%; in assay [5], 106%; in assay [6] it was 116%. Further, the growth in assay [7] was 101%; in [8] it was 99.8%; in assay [9], 93.5%; in [10], 120%; in [11] it was 103%; in assay [12], 103%. Further, the growth in assay [13] is 107%; in assay [14], 105%; in [15], 110%; in assay [16], 99.4%; in [17], 98.1%; in assay [18], 104%. In addition, the growth was 107% in [19] and 108% in assay [20].

As to `CCOc1cc2c(Cl)ncnc2c(OCC)c1OCC`, the growth in [1] was 79.6%; in assay [2] it was 91.6%; in assay [3], 65.4%; in [4], 90.9%; in assay [5], 99%; in assay [6] it was 86.9%. Also, the growth in assay [7] was 58.8%; in assay [8] it was 95.6%; in [9] it was 105%; in assay [10], 95.8%; in [11] it was -56.1% (active); in assay [12], 19.5%. Further, the growth in assay [13] is 83.8%; in assay [14], 77.7%; in [15], -5.68% (active); in assay [16], 33.9%; in assay [17] it was 96.1%; in assay [18], 92.5%. Besides, the growth in assay [19] is -17% (active); in assay [20] it was 73.7%.

In the case of `COc1ccc(-c2nc(SCCC(C)C)nc(Nc3ccc(F)c(Cl)c3)c2C#N)cc1`, the growth in [1] is 90.2%; in [2], 65.8%; in [3], 63.2%; in [4], 88.7%; in assay [5], 24.1%; in assay [6] it was 101%. Moreover, the growth in assay [7] is 84.5%; in assay [8] it was 58.9%; in [9], 45.4%; in assay [10] it was 70.8%; in assay [11], 97.7%; in [12], 56.2%. In addition, the growth in assay [13] was 84.2%; in assay [14] it was 100%; in assay [15], 101%; in [16], 83%; in [17], 78%; in [18] it was 70.3%. In addition, the growth in assay [19] was 103%; in assay [20], 95%.

For `O=C(O)C1CCCCN1c1nc(Cl)nc(Cl)n1` (stereo not given), the growth in assay [1] is 98.9%; in [2] it was 89.1%; in [3] it was 106%; in assay [4], 101%; in assay [5], 105%; in assay [6] it was 106%. For the same compound, the growth in assay [7] is 93.3%; in assay [8], 101%; in assay [9], 105%; in assay [10], 106%; in assay [11], 107%; in assay [12], 103%. The growth in assay [13] is 108%; in assay [14], 110%; in assay [15], 113%; in [16], 99.2%; in [17], 101%; in assay [18], 92.6%. The values for the growth in assay [19] and in assay [20] were 100% and 108%, respectively.

`Nc1cccc(Cl)c1N`: the growth was 85.2% in assay [1]; 101% in [2]; 99.5% in assay [3]; 108% in assay [4]; 101% in assay [5]; 106% in [6]. Further, the growth in assay [7] was 71.1%; in assay [8] it was 109%; in assay [9], 110%; in assay [10], 104%; in assay [11] it was 117%; in assay [12], 102%. The growth is 116% in assay [13]; 99.3% in [14]; 121% in assay [15]; 104% in assay [16]; 118% in assay [17]; 90.4% in assay [18]. Moreover, the growth in [19] was 113%; in assay [20] it was 104%.

For the origin of these results see PubChem BioAssay (NCI).
